# Records with an inconclusive call do not appear. Values without a mark were called inactive. Active and inactive are the calls of the source. Calls follow the shape of the dose curve; as a rule, active = well fitted inhibition curve with a large enough effect; inconclusive = small, poorly fitted or top-dose-only effect; inactive = no such curve, though single readings can be large or run the other way. Non-standard residues stand in square brackets, D forms with d. Residues, ends and D or L forms follow the SMILES beside them. *: point of attachment. Sta = CC(C)C[C@H](N)[C@@H](O)CC(=O)O; Isovaleryl = CC(C)CC(=O)*
# Assay: BET inhibitor-based combinations targeting novel dependencies in MECOM-rearranged (r) AML: MV-4-11 cell line (AID 2202233); also: nearly all actives have a fitted effect of over 45% in size;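 as to viability, % of control: plate controls were DMSO for no effect and blank wells for full effect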
# Conditions: MV-4-11 AML viability, CellTiter-Glo luminescence, 48 h; series mostly up to 46 µM; viability, % of control: at the top concentration
# Source text: Ecotropic viral insertion site 1 (EVI1) is located on chromosome 3q26.2 as part of the MECOM (MDS and EVI1 complex) locus. Under normal hematopoiesis, EVI1 is a regulator of hematopoietic stem cell maintenance and self-renewal and EVI1 levels decrease as the cells differentiate. In approximately 5-10% of de novo acute myeloid leukemia (AML) EVI1 is aberrantly expressed, including Chromosomal inv(3)(q21;q26.2) or t(3;3)(q21;q26.2) alterations (MECOM-r) that account for about 50% of AML with EVI1 overexpression 31. AMLs with high levels of EVI1 have a poor prognosis and an overall survival time averaging between 10-14 months. EVI1 overexpression confers resistance in leukemia cells, highlighting the need to develop new targeted therapies for EVI1 overexpressing AMLs. Here, we performed an unbiased chemical drug screening by evaluating the single agent activity of a collection of 2,480 oncology-focused, approved and investigational drugs (NCATS Mechanism Interrogation Plates, MIPE v5.0) against a panel of seven AML cell lines. These included four MECOM-r cell-lines (AML-191, AML-194, UCSD-AML1 and HNT-34) and three non-MECOM-r AMLs (MV4-11, OCI-AML3 and SET-2). Exploiting the mechanistic redundancy built in the library, we identified target-level sensitivities in MECOM-r AML cells and relative activity as compared to other AML subtypes.
# A collection of 2480 mechanistically annotated dugs (MIPE v5.0) was used to screen four 3q26.2 rearranged AML cell lines and three non-3q26.2 rearranged AML cell lines. This library purposely exploits redundancy by including multiple inhibitors of key onco-targets, while simultaneously encompassing mechanistic diversity, targeting more than 800 distinct mechanisms of action. Briefly, cells were seeded in 5 uL of growth media using a Multidrop Combi dispenser into 1536 well white polystyrene tissue culture treated plates (Corning) at a density of 500cells/well. For each cell-line, for each of the 2480 drugs in MIPE v5.0 library, an 11-point dose curve was generated via a 1536 pin-tool. Plates were incubated for 48 hr at standard incubator conditions, covered by a stainless steel gasketed lid to prevent evaporation. Cell viability was determined by luminescence based, Cell Titer Glo assay (Promega). In detail, 3 uL of Cell Titer Glo were added to each well and plates were incubated at room temperature for 15 min with a stainless-steel lid in place. Luminescence readings were taken using a Viewlux (PerkinElmer) with a 2 s exposure time per plate. Compound dose-response curves were normalized to DMSO and empty well controls on each plate. Quantitative drug activity data from dose-response curves was determined utilizing area Under the Curve (AUC) and Z-transformed AUC (Z-AUC, a mean-centering transformation applied to each individual cell-line screened).
# Potency is read from the fitted curve at half-maximal effect.
Compound,"viability, % of control",Potency
CCCCn1c(=O)n(Cc2ccccc2F)c(=O)c2[nH]c(Cc3ccc(NC(C)=O)cc3)nc21,100%,
COc1ccc2c3n(c(=NC(=O)c4cccnc4)nc2c1OC)CCN3,,148 nM (active)
CCCCCOC(=O)Nc1nc(=O)n([C@@H]2O[C@H](C)[C@@H](O)[C@H]2O)cc1F,119%,
CC(C)Oc1cc(Nc2nc(N[C@@H](C)c3ccc(F)cn3)ncc2Cl)[nH]n1,,93.4 nM (active)
Oc1ccc([C@@H]2Oc3ccc(O)cc3[C@@H]3CCC[C@@H]32)cc1,,13200 nM (active)
CC1=C(CO)C(=O)O[C@@H]([C@@H](C)[C@H]2CC[C@H]3[C@@H]4C[C@H]5O[C@]56[C@@H](O)C=CC(=O)[C@]6(C)[C@H]4CC[C@]23C)C1,,662 nM (active)
CCN1CCC(n2cc(CNc3cc(Cl)c4ncc(C#N)c(Nc5ccc(F)c(Cl)c5)c4c3)nn2)CC1,,20900 nM (active)
CN[C@H](CC(C)C)C(=O)N[C@H]1C(=O)N[C@@H](CC(N)=O)C(=O)N[C@H]2C(=O)N[C@H]3C(=O)N[C@H](C(=O)N[C@H](C(=O)O)c4cc(O)cc(O)c4-c4cc3ccc4O)[C@H](O)c3ccc(c(Cl)c3)Oc3cc2cc(c3O[C@@H]2O[C@H](CO)[C@@H](O)[C@H](O)[C@H]2O[C@H]2C[C@](C)(N)[C@H](O)[C@H](C)O2)Oc2ccc(cc2Cl)[C@H]1O,124% [at 15.6 µM],
CCn1c(-c2nonc2N)nc2c(C#CC(C)(C)O)ncc(OC[C@H]3CCCNC3)c21,,18600 nM (active)
c1ccc2c(Oc3nc(Nc4ccc(N5CCOCC5)cc4)c4ncn(C5CCCCC5)c4n3)cccc2c1,,7420 nM (active)
C[C@@H]1C[C@H]2[C@@H]3CCC4=CC(=O)C=C[C@]4(C)[C@@]3(Cl)[C@@H](O)C[C@]2(C)[C@@]1(OC(=O)c1ccco1)C(=O)CCl,,23500 nM (active)
FC(F)(F)c1ccc(Nc2nc(-c3c(C(F)(F)F)nc4ccccn34)cs2)cc1,,417 nM (active)
CC(C)CC(=O)N[C@H](C(=O)N[C@H](C(=O)N[C@@H](CC(C)C)[C@@H](O)CC(=O)N[C@@H](C)C(=O)N[C@@H](CC(C)C)[C@@H](O)CC(=O)O)C(C)C)C(C)C (Isovaleryl-VV[Sta]A[Sta]-OH),120%,
Cc1cnc(-c2cc(N3CCN(C(=O)CCS(C)(=O)=O)CC3)ncc2Cl)c(C)c1,112%,
N#Cc1ccc(NC(=O)Nc2ccccc2Br)c2n[nH]nc12,101%,
CCCc1c(OCCCOc2ccc(OCC(=O)O)cc2)ccc(C(C)=O)c1O,120%,
Cc1noc2c1-c1ccccc1C(c1ccc(Cl)cc1)=N[C@H]2CC(N)=O,,525 nM (active)
COc1ccc(F)c(F)c1C(=O)c1cnc(NC2CCN(S(C)(=O)=O)CC2)nc1N,,1320 nM (active)
CCCOc1ccc(C(=O)OCCN(CC)CC)cc1N,100%,
COc1ccc(-c2cc3nccn3c(Nc3ncccc3C(N)=O)n2)cc1OC,,372 nM (active)

Compound,"viability, % of control",Potency
O=C(O)c1ccc(Nc2ncc3c(n2)-c2ccc(Cl)cc2C(c2c(F)cccc2F)=NC3)cc1,,934 nM (active)
Cc1cc(CS(=O)(=O)c2ccccc2)cc(OCc2ccc(CN3CCC[C@@H]3CO)cc2)c1,,10500 nM (active)
CC(=O)OC[C@@H]1O[C@@H](n2ccc(=O)[nH]c2=O)[C@H](OC(C)=O)[C@H]1OC(C)=O,108%,
COc1c(C)cnc(Cn2cnc3c(Cl)nc(N)nc32)c1C,,118 nM (active)
Fc1ccc2[nH]ccc2c1-c1nc(N2CCOCC2)c2sc(CN3CCN(CC4CC4)CC3)cc2n1,,14800 nM (active)
Cc1cccc(Nc2nc(N[C@@H]3CCCC[C@H]3N)ncc2C(N)=O)c1,,2630 nM (active)
COc1ccc(/C=C/C(=O)Nc2ccccc2C(=O)O)cc1OC,104%,
CN(N=O)C(=O)N[C@@H]1[C@@H](O)[C@H](O)[C@@H](CO)O[C@@H]1O,122%,
CC(=O)[C@H]1CC[C@H]2[C@@H]3CC=C4C[C@@H](O)CC[C@]4(C)[C@H]3CC[C@]12C,120%,
COc1cc2c(NC3CCN(CC4CCCCC4)CC3)nc(N3CCCN(C(C)C)CC3)nc2cc1OCCCN1CCCCC1,,6610 nM (active)
O=C(/C=C/c1ccc(O)cc1)c1ccc(O)cc1O,,11800 nM (active)
CS(=O)(=O)Oc1ccc2c(NC(N)=O)c(C(=O)c3ccc(Cl)cc3Cl)oc2c1,96.9%,
NC(=O)c1ccc(-c2nc(-c3ccc4c(c3)OCO4)c(-c3ccccn3)[nH]2)cc1,96.8%,
CC(C)c1cc(CNc2nc(Nc3cc(C4CC4)[nH]n3)cc(N3CCN(C)CC3)n2)on1,,74.2 nM (active)
CC(C)(Sc1ccc(CCN(CCCCC2CCCCC2)C(=O)NC2CCCCC2)cc1)C(=O)O,120%,
CCOC(=O)[C@H]1O[C@@H]1C(=O)N[C@@H](CC(C)C)C(=O)NCCC(C)C,,14800 nM (active)
CN1C2CCC1CC(OC(=O)C(CO)c1ccccc1)C2 (stereo not given),90.6%,
COc1ccc2c(Oc3ccc(NC(=O)c4c(C)n(CC(C)(C)O)n(-c5ccccc5)c4=O)nc3)ccnc2c1,,372 nM (active)
CC(=O)Nc1ccc(C(=O)Nc2ccccc2N)cc1,,5900 nM (active)
CCS(=O)(=O)c1cccc(-c2cc(C(=O)NC3CCN(C)CC3)c(C)c3[nH]c4ncc(C)cc4c23)c1,,93.4 nM (active)

# From PubChem BioAssay (NCATS)
